Source: PubChem (Broad Institute)
Wnt act: Wnt/beta-catenin pathway activators, primary screen, cell-based, plate reader, single point; Wnt/beta-catenin reporter cell assay, activator; activation, % at 9.35 µM; 300,000 tested, 1.2% active; AID 743398, 2014; in the data active means activation above about 30%, passing the limit was not always enough; inconclusive means no clear call, values can overlap the other calls;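 further: 0% = neutral control wells and 100% = positive control wells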
MITF TRPM1 HTS: activators of MITF-driven TRPM1 promoter reporter, primary screen, cell-based, SK-MEL-5, luciferase, single point. activation, % at 12.5 µM. SK-MEL-5 TRPM1-promoter luciferase, 24 h; % of positive control, neutral wells = 0. 300,000 tested, 0.75% active. AID 588334, 2011;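 active means mean activation of at least 80% with every replicate also reaching 80%; inconclusive means mean reaches 80% but some replicate falls short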;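 further: 0% = neutral control wells and 100% = parthenolide positive control wells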
NSD2 inh: NSD2 histone methyltransferase inhibitors, primary screen, biochemical, AlphaScreen, single concentration, set 2; NSD2 peptide methylation, 120 min; 310,000 tested, 0.54% active; AID 743445, 2014; inhibition, % at 12.5 µM
Target sequence (O96028 whole entry, looked up): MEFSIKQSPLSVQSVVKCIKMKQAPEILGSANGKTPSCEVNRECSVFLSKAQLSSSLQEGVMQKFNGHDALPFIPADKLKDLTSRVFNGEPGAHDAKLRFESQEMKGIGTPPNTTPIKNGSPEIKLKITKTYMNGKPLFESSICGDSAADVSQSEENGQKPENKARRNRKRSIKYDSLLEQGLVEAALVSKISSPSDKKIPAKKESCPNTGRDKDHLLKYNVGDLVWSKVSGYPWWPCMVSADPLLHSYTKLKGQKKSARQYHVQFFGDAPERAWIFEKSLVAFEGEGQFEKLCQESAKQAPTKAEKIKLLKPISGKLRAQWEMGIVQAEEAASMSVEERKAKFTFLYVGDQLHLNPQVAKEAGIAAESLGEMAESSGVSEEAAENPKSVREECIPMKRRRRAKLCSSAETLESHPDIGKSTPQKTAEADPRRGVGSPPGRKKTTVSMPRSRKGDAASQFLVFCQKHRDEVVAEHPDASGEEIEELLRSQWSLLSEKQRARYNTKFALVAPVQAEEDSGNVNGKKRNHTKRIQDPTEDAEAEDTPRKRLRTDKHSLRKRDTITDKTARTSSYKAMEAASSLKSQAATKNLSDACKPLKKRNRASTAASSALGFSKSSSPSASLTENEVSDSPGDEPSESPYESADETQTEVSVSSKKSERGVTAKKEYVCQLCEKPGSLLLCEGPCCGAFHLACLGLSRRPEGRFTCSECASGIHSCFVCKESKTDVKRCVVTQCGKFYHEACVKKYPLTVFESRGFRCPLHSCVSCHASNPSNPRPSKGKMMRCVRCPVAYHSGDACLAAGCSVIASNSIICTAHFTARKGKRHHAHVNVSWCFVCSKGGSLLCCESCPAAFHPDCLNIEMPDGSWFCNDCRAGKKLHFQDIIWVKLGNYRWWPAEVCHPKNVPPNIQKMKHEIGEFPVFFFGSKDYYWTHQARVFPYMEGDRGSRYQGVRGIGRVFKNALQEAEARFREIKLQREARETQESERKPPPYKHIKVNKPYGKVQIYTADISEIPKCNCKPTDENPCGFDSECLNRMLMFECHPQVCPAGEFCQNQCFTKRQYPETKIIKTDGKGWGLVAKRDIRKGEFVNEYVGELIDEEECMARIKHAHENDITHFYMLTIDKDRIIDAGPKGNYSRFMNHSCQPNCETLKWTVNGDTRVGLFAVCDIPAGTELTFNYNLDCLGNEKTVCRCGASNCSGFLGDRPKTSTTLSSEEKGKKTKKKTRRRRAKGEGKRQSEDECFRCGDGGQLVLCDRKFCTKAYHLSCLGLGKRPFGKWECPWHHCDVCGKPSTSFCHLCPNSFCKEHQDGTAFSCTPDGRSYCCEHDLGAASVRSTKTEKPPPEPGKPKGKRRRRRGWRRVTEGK
GSIS activator: GLuc luminescence reporter in INS-1E cells, primary screen for activators of glucose-dependent secretion of insulin; 370,000 tested, 0.61% active; AID 743287, 2014; INS-1E GLuc reporter insulin secretion, 2-3 h; activation, % at 16.6 µM;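 active means lowest replicate activation of at least 40%, so every replicate reaches that level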;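 further: 0% = median of neutral control wells and 100% = median of IBMX positive control wells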
DYRK1A inh: rat Dyrk1A kinase inhibitors, primary screen, biochemical, single point, plate reader; 310,000 tested, 0.43% active; ADP-Glo luminescence, NFATc1 peptide; AID 504441, 2011; Dual specificity tyrosine-phosphorylation-regulated kinase 1A (Rattus norvegicus), Q63470; inhibition, % at 12.5 µM;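 further: plate controls were vehicle with enzyme for no effect and no enzyme for full effect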
miR122 inh: miR-122 Renilla sensor signal increase in Huh7, primary screen, miR-122 inhibitor project, cell-based, single point, plate reader; activation (reporter increase), % at 12.5 µM; AID 602342, 2012; 340,000 tested, 0.3% active; Huh7 miR-122 Renilla luciferase sensor, 48 h; neutral wells = 0, positive control = 100;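 active means mean replicate activation score at least 90 and every replicate individually at or above 90; inconclusive means only one of the two criteria met; inactive means neither criterion met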;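 further: higher luciferase means less miR-122 activity so hits act as miR-122 inhibitors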
* = called active by the depositor; ! = not confirmed by another sample; [ ] = dose if it differs, or a comment. Compounds with a hit are over-represented: about 2.4% of the library has one in this group of screens. Unless noted, no stated cut-off is given here; in the data, active means inhibition above about 50%; inactive means the rest.

Results for O=C(C[C@@H]1C=C[C@H](NS(=O)(=O)c2ccc(F)cc2)[C@@H](CO)O1)NC1CCCCC1 ?
GSIS activator: 18

How did O=C(O)c1cccc(-n2cccc2/C=C2/NC(=O)N(c3cccc(Cl)c3)C2=O)c1 do in these assays?
Wnt act: 2; MITF TRPM1 HTS: -6; NSD2 inh: 18; GSIS activator: 8; DYRK1A inh: -2

Results for CCc1ccc(NC(=O)c2cc(-c3cccs3)on2)cc1 ?
Wnt act: -2; MITF TRPM1 HTS: 94*; NSD2 inh: -2; DYRK1A inh: -12; miR122 inh: -4

What do the screens show for `Cc1cccc(OCc2nc(-c3nonc3N)no2)c1C`?
Wnt act: 62*; MITF TRPM1 HTS: inconclusive; NSD2 inh: -1; DYRK1A inh: -6; miR122 inh: 0

How did O=C(OCC(=O)N1CCCC1)c1c[nH]c2ccccc12 do in these assays?
Wnt act: 8; MITF TRPM1 HTS: 30; NSD2 inh: 0; GSIS activator: -3; miR122 inh: -5

What do the screens show for `CCN1CCCC1CNC(=O)c1ccc2c(c1)N(Cc1ccccc1F)C(=O)c1ccccc1S2(=O)=O` (stereo not drawn)?
Wnt act: -3; MITF TRPM1 HTS: -1; NSD2 inh: 15; GSIS activator: 0; DYRK1A inh: -3; miR122 inh: 11

How did COC(=O)C1CCc2c(ccc3c2CCCC3)C1=O (stereo not drawn) do in these assays?
Wnt act: -4; MITF TRPM1 HTS: 101*; NSD2 inh: -3; GSIS activator: 6; DYRK1A inh: -2

Results for Cc1ccnc(NC(=O)c2ccc(Br)s2)c1 ?
Wnt act: 35*; MITF TRPM1 HTS: 50; NSD2 inh: -3; GSIS activator: 5; DYRK1A inh: 3

Results for COc1cc2sc3ccc(C#Cc4ccc(N)cc4)cc3c(=O)c2cc1OC ?
Wnt act: -5; MITF TRPM1 HTS: 9; GSIS activator: 58*; DYRK1A inh: -5

What do the screens show for `Cc1cccc(-c2nsc(SCC(=O)N3CCCC3)n2)c1`?
Wnt act: 29; MITF TRPM1 HTS: 89*; NSD2 inh: -3; DYRK1A inh: 3; miR122 inh: -8

Results for O=C(Nc1nc2ccccc2n1Cc1ccc(Cl)cc1)c1ccco1 ?
MITF TRPM1 HTS: -18; NSD2 inh: 1; GSIS activator: 48*; DYRK1A inh: 10

How did Cc1ccc(S(=O)(=O)N(C)C[C@H]2OCCCC[C@H](C)Oc3ccc(NS(C)(=O)=O)cc3C(=O)N([C@H](C)CO)C[C@@H]2C)cc1 do in these assays?
GSIS activator: 3; miR122 inh: 7[16.7 µM]

Results for Cc1cc(C)cc(NC(=S)Nc2ccc3cn[nH]c3c2)c1 ?
Wnt act: -3; MITF TRPM1 HTS: 1; NSD2 inh: 1; GSIS activator: 43; DYRK1A inh: 48

Results for COc1ccccc1-c1noc(-c2cccs2)n1 ?
Wnt act: 23; MITF TRPM1 HTS: 121*; NSD2 inh: 0; DYRK1A inh: 2; miR122 inh: 9

What do the screens show for `COc1ccc(/C=C/C(=O)Nc2cccnc2Cl)cc1`?
Wnt act: 43*; MITF TRPM1 HTS: 97*; NSD2 inh: 18; GSIS activator: 8; DYRK1A inh: 2

What do the screens show for `COc1ccccc1/C=C/C(=O)Nc1cccnc1Cl`?
Wnt act: 0; MITF TRPM1 HTS: 69; NSD2 inh: 3; GSIS activator: 29; DYRK1A inh: -4; miR122 inh: 7

Results for Fc1cc(Cl)c(OCc2noc(-c3ccsc3)n2)c(Cl)c1 ?
Wnt act: 0; MITF TRPM1 HTS: 90*; NSD2 inh: -2; DYRK1A inh: 8

Results for COc1cc(OC)cc(C(=O)O/N=C(\N)c2cccc(C)c2)c1 ?
Wnt act: 5; MITF TRPM1 HTS: 52; GSIS activator: 10; DYRK1A inh: 3; miR122 inh: 2

What do the screens show for `Cc1ccc(-c2csc(NC(=O)CCCc3cccs3)n2)cc1`?
Wnt act: -7; MITF TRPM1 HTS: 8; NSD2 inh: -1; GSIS activator: 98*; DYRK1A inh: -3

Results for O=C(Nc1ccc(Cl)c(NC(=O)c2cccs2)c1)c1ccco1 ?
Wnt act: 2; NSD2 inh: 21; GSIS activator: -4; miR122 inh: 14

Results for Cc1ccc(-c2ccc3c(c2)O[C@H](CN(C)C(=O)C2CCCCC2)[C@@H](C)CN([C@@H](C)CO)S3(=O)=O)cc1 ?
GSIS activator: -23; miR122 inh: 19[16.7 µM]

How did COc1ccc2c(c1)CCc1c(C(=O)NCc3ccco3)noc1-2 do in these assays?
Wnt act: 21; MITF TRPM1 HTS: 100*; NSD2 inh: 0; GSIS activator: 1; DYRK1A inh: 1; miR122 inh: 6

Results for O=C(C[C@H]1C[C@H]2c3cc(NS(=O)(=O)c4ccccc4)ccc3O[C@H]2[C@@H](CO)O1)NC1CCCCC1 ?
GSIS activator: -6; miR122 inh: 1[16.7 µM]

Results for COc1ccc(NC(=O)Nc2cccc(OC)c2)cc1 ?
Wnt act: inconclusive; MITF TRPM1 HTS: 96*; DYRK1A inh: 5; miR122 inh: 3

Results for O=[N+]([O-])c1ccc(COn2nnc3ccccc32)cc1 ?
Wnt act: 1; MITF TRPM1 HTS: 27; NSD2 inh: 0; GSIS activator: 0

How did Cc1ncsc1CCOC(=O)c1cccc([N+](=O)[O-])c1 do in these assays?
Wnt act: 2; MITF TRPM1 HTS: -11; NSD2 inh: 10; GSIS activator: 42*!; DYRK1A inh: 3; miR122 inh: -2

How did CCOc1ccccc1N1CCN(C(=O)c2ccncc2)CC1 do in these assays?
Wnt act: 0; MITF TRPM1 HTS: 2; NSD2 inh: -1; DYRK1A inh: 18

What do the screens show for `O=C1CSC(c2ccccc2)N1c1ccc(F)cc1F` (stereo not drawn)?
Wnt act: 0; MITF TRPM1 HTS: 11; NSD2 inh: 36; GSIS activator: 48*; DYRK1A inh: -3; miR122 inh: 17

How did COc1cc(SC)ccc1C(=O)Nc1cccc(C)n1 do in these assays?
Wnt act: 19; MITF TRPM1 HTS: 101*; NSD2 inh: 3; GSIS activator: 17; DYRK1A inh: 18; miR122 inh: -2

What do the screens show for `COc1ccc(S(=O)(=O)NCCc2c(C)nn(C)c2Oc2ccccc2)cc1`?
Wnt act: -3; MITF TRPM1 HTS: -7; DYRK1A inh: -2; miR122 inh: 238*
